In PubChem BioAssay (NCI):
This is part of a sample that, as a whole, favours compounds with a hit. Of some 79,000 tested, about 15% had one in any assay. Calls of active or inactive are those of the source. No stated cut-off is given here; in the data, active means growth inhibition above about 70%; inactive means the rest.

Experiments:
[1] = NCI Yeast Anticancer Drug Screen. Data for the rad52 strain (AID 147);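 further: 0% = growth of vehicle-treated control cultures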; conditions: S. cerevisiae rad52 mutant growth inhibition, stronger effect = higher value
How it was run: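 Screen used a yeast mutant impaired in DNA repair. After compound exposure, growth was measured. Values reflect inhibition compared with vehicle-treated cells.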

[2] = NCI Yeast Anticancer Drug Screen. Data for the rad50EPP+ strain (AID 151);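 further: 0% = growth of vehicle-treated control cultures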; conditions: S. cerevisiae rad50 mutant strain, stronger effect = higher value
How it was run: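 Exposing the rad50EPP+ strain to each compound, growth was compared with vehicle-only cultures to give inhibition.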

[3] = NCI Yeast Anticancer Drug Screen. Data for the mgt1 strain (AID 153); conditions: S. cerevisiae mgt1 mutant growth inhibition, stronger effect = higher value
How it was run: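 Genetically defined yeast (mgt1) treated with compound; inhibition of growth expressed against vehicle-treated controls.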

[4] = NCI Yeast Anticancer Drug Screen. Data for the rad50 strain (AID 155);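 further: 0% = growth of vehicle-only cultures of the same strain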; conditions: S. cerevisiae rad50 strain growth inhibition, stronger effect = higher value
How it was run: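 Cells are treated with compound, grown, and their growth is then scored against vehicle-only cultures of the same repair-deficient yeast strain.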

[5] = NCI Yeast Anticancer Drug Screen. Data for the mec2-1 strain (AID 157); conditions: S. cerevisiae mec2-1 strain, stronger effect = higher value
How it was run: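 Readout is yeast growth inhibition, normalised to vehicle-treated controls, in the mec2-1 strain exposed to compound.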

[6] = NCI Yeast Anticancer Drug Screen. Data for the rad14 strain (AID 159);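 further: 0% = growth of vehicle-treated control cultures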; conditions: S. cerevisiae rad14 strain growth inhibition, stronger effect = higher value
How it was run: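 Readout: yeast growth inhibition, referenced to vehicle-only cultures. Strain bears a defined alteration in DNA damage repair.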

[7] = NCI Yeast Anticancer Drug Screen. Data for the sgs1 mgt1 strain (AID 161);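 further: 0% = growth of cultures given vehicle only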; conditions: S. cerevisiae sgs1 mgt1 strain, stronger effect = higher value
How it was run: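 Growth of a repair-deficient yeast mutant was monitored after compound treatment and expressed as inhibition relative to vehicle-treated cultures.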

[8] = NCI Yeast Anticancer Drug Screen. Data for the CLN2oe strain (AID 163);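 further: 0% = growth of vehicle-only control cultures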; conditions: S. cerevisiae CLN2oe strain, stronger effect = higher value
How it was run: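 Values reflect how much compound exposure reduced yeast growth, referenced to vehicle-exposed cells. Assay organism is a strain with a defined genetic change affecting cell-cycle control.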

[9] = NCI Yeast Anticancer Drug Screen. Data for the cln2 rad14 strain (AID 165);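 further: 0% = growth equal to vehicle treated cultures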; conditions: S. cerevisiae cln2 rad14 strain, stronger effect = higher value
How it was run: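 Relative to vehicle controls, growth inhibition of compound-treated cln2 rad14 yeast was recorded.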

[10] = NCI Yeast Anticancer Drug Screen. Data for the bub3 strain (AID 167); conditions: S. cerevisiae bub3 mutant strain, stronger effect = higher value
How it was run: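 Part of a panel of yeast mutants defective in DNA damage repair or cell cycle regulation. Each strain is grown with compound, and inhibition is calculated relative to solvent-treated cultures.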

[11] = NCI Yeast Anticancer Drug Screen. Data for the wt2 strain (AID 169);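 further: 0% = growth of vehicle-treated yeast cultures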; conditions: S. cerevisiae wt2 strain growth inhibition, stronger effect = higher value
How it was run: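 Values express reduction in yeast growth under compound treatment, referenced to vehicle-treated cells.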

[12] = NCI Yeast Anticancer Drug Screen. Data for the mlh1 strain (AID 171);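 further: 0% = growth of vehicle-treated control cultures of the same strain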; conditions: S. cerevisiae mlh1 strain growth inhibition, stronger effect = higher value
How it was run: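 Steps: expose the defined-mutant yeast strain to compound; expose a parallel culture to vehicle; measure growth; express compound effect as inhibition relative to the vehicle culture.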

[13] = NCI Yeast Anticancer Drug Screen. Data for the sgs1 strain (AID 173);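 further: 0% = growth of vehicle-only control cultures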; conditions: S. cerevisiae sgs1 mutant, stronger effect = higher value
How it was run: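 Treat defined-mutant yeast with compound; measure growth; calculate inhibition relative to vehicle-treated cells.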

[14] = NCI Yeast Anticancer Drug Screen. Data for the mlh1 rad18 strain (AID 175); conditions: S. cerevisiae mlh1 rad18 strain growth inhibition, stronger effect = higher value
How it was run: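 Test agents were incubated with a yeast strain of defined genotype (DNA damage repair defect). Inhibition of growth was derived by comparison with vehicle-exposed cultures.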

[15] = NCI Yeast Anticancer Drug Screen. Data for the rad18 strain (AID 177); conditions: S. cerevisiae rad18 mutant growth inhibition, stronger effect = higher value
How it was run: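 A genetically defined yeast mutant impaired in DNA damage repair was treated with test compounds, then its growth was measured against cultures receiving vehicle alone.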

[16] = NCI Yeast Anticancer Drug Screen. Data for the wt1 strain (AID 149);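 further: 0% = growth of vehicle-treated wt1 cultures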; conditions: S. cerevisiae wt1 strain (SPY 50644) growth inhibition, stronger effect = higher value
How it was run: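 The wt1 strain was treated with compounds, and growth was compared with vehicle-treated cultures to give inhibition.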

[17] = at 5.0 µM (retest, dose inferred, filed as 0.5)
[18] = at 50.0 µM (retest, dose inferred, filed as 5.0)

Measured: growth inhibition

O=C(O)Cc1cc(F)ccc1C(=O)O
active: [9]; at 50.0 µM 94.5% | [10]; at 50.0 µM 73.5% | [12]; at 100.0 µM 76% | [14]; [18] 75%
inactive: [1]; at 1.2 µM 3% | [1]; at 3.7 µM 4% | [1]; at 11.0 µM 7% | [1]; at 33.0 µM 12% | [1]; at 100.0 µM 28% | [2]; at 1.2 µM -2% | [2]; at 3.7 µM -6% | [2]; at 11.0 µM -13% | [2]; at 33.0 µM -26% | [2]; at 100.0 µM -15% | [3]; at 1.2 µM -1% | [3]; at 3.7 µM 3% | [3]; at 11.0 µM 9% | [3]; at 33.0 µM 28% | [3]; at 100.0 µM 48% | [4]; at 1.2 µM 3% | [4]; at 3.7 µM 3% | [4]; [17] -2% | [4]; at 11.0 µM 6% | [4]; at 33.0 µM 12% | [4]; [18] 45% | [4]; at 50.0 µM 5.3% | [4]; at 100.0 µM 29% | [5]; at 1.2 µM -1% | [5]; at 3.7 µM 0% | [5]; [17] 1% | [5]; at 11.0 µM 3% | [5]; at 33.0 µM 11% | [5]; [18] 2% | [5]; at 50.0 µM 29.9% | [5]; at 100.0 µM 30% | [6]; at 1.2 µM 0% | [6]; at 3.7 µM -2% | [6]; at 11.0 µM 4% | [6]; at 33.0 µM 14% | [6]; at 100.0 µM 51% | [7]; [17] -8% | [7]; [18] 65% | [7]; at 50.0 µM 21.2% | [8]; at 1.2 µM 1% | [8]; at 3.7 µM 4% | [8]; at 11.0 µM 12% | [8]; at 33.0 µM 7% | [8]; at 100.0 µM 12% | [9]; [17] -2% | [9]; [18] 5% | [10]; at 1.2 µM -1% | [10]; at 3.7 µM -2% | [10]; [17] 8% | [10]; at 11.0 µM 1% | [10]; at 33.0 µM 4% | [10]; [18] 66% | [10]; at 100.0 µM 17% | [11]; at 1.2 µM 2% | [11]; at 3.7 µM 6% | [11]; at 11.0 µM 13% | [11]; at 33.0 µM 18% | [11]; at 100.0 µM 42% | [12]; at 1.2 µM 5% | [12]; at 3.7 µM 2% | [12]; at 11.0 µM 7% | [12]; at 33.0 µM 15% | [13]; at 1.2 µM 2% | [13]; at 3.7 µM 7% | [13]; at 11.0 µM 9% | [13]; at 33.0 µM 21% | [13]; at 100.0 µM 65% | [14]; [17] -5% | [14]; at 50.0 µM 38.3% | [15]; at 1.2 µM 3% | [15]; at 3.7 µM 1% | [15]; at 11.0 µM 0% | [15]; at 33.0 µM 12% | [15]; at 100.0 µM 42%

Oc1ccc(O)c(Cc2ccccc2)c1
inactive: [1]; at 1.2 µM 21% | [1]; at 3.7 µM 48% | [16]; at 1.2 µM 6% | [16]; at 3.7 µM 14% | [16]; at 11.0 µM 29% | [16]; at 33.0 µM 50% | [3]; at 1.2 µM 4% | [3]; at 3.7 µM 13% | [3]; at 11.0 µM 37% | [4]; at 1.2 µM 37% | [5]; at 1.2 µM 6% | [5]; at 3.7 µM 30% | [5]; [17] -9% | [5]; [18] 68% | [6]; at 1.2 µM 17% | [6]; at 3.7 µM 34% | [7]; [17] -20% | [7]; [18] 68% | [8]; at 1.2 µM 3% | [8]; at 3.7 µM 28% | [8]; at 11.0 µM 40% | [9]; [17] -25% | [9]; [18] 47% | [10]; at 1.2 µM 8% | [10]; at 3.7 µM 25% | [10]; [17] -26% | [10]; at 11.0 µM 63% | [11]; at 1.2 µM -2% | [11]; at 3.7 µM 1% | [11]; at 11.0 µM 23% | [11]; at 33.0 µM 58% | [12]; at 1.2 µM 9% | [12]; at 3.7 µM 22% | [12]; at 11.0 µM 47% | [13]; at 1.2 µM 16% | [13]; at 3.7 µM 45% | [14]; [17] 36% | [15]; at 1.2 µM 27% | [15]; at 3.7 µM 52%
active: [1]; at 11.0 µM 89% | [1]; at 33.0 µM 97% | [1]; at 100.0 µM 99% | [16]; at 100.0 µM 93% | [3]; at 33.0 µM 78% | [3]; at 100.0 µM 99% | [4]; at 3.7 µM 87% | [4]; [17] 77% | [4]; at 11.0 µM 97% | [4]; at 33.0 µM 99% | [4]; [18] 97% | [4]; at 50.0 µM 79.3% | [4]; at 100.0 µM 99% | [5]; at 11.0 µM 75% | [5]; at 33.0 µM 100% | [5]; at 50.0 µM 84.3% | [5]; at 100.0 µM 100% | [6]; at 11.0 µM 73% | [6]; at 33.0 µM 98% | [6]; at 100.0 µM 99% | [7]; at 50.0 µM 92.5% | [8]; at 33.0 µM 72% | [8]; at 100.0 µM 98% | [9]; at 50.0 µM 97.4% | [10]; at 33.0 µM 97% | [10]; [18] 88% | [10]; at 50.0 µM 98.3% | [10]; at 100.0 µM 99% | [11]; at 100.0 µM 87% | [12]; at 33.0 µM 89% | [12]; at 100.0 µM 98% | [13]; at 11.0 µM 94% | [13]; at 33.0 µM 99% | [13]; at 100.0 µM 99% | [14]; [18] 95% | [14]; at 50.0 µM 98% | [15]; at 11.0 µM 87% | [15]; at 33.0 µM 97% | [15]; at 100.0 µM 99%
